The test system of experiment [1] is Plasmodium falciparum Sir2 (PF13_0152, Sir2A). Description: Plasmodium falciparum Sir2A binding compounds – biochemical, small-molecule microarray, 635 nm fluorescence, primary screen (AID 1098).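 Note: score merges spot fluorescence intensity with its signal-to-noise ratio.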 The conditions noted are these: fluorescence 635 nm, higher = more signal.
Experiment [2] can be described thus: probe aDKK1 binding to arrayed compounds – biochemical, biotinylated probe, 635/667 nm fluorescence, primary screen (AID 1099).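 Note: score merges 667nm spot fluorescence with signal to noise across triplicate slides.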 The conditions noted are these: small-molecule microarray, higher = more signal.
The nature of experiment [3]: probe aCHRDL2 binding to arrayed compounds – biochemical, biotinylated probe, 635/667 nm fluorescence, primary screen (AID 1100). The following applies: small-molecule microarray, higher = more signal.
Experiment [4] in a line: change in splice reporter luminescence, either direction, cell-based, HEK293, spliceosome inhibition project, primary screen (AID 1101).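 Note: HEK293 cells carrying a splicing-competent luciferase reporter gene; test concentration not given here.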 The following applies: HEK293 splicing luciferase reporter, 24 h, higher = more signal, called active from +8 up or from −8 down. (A reporter such as luciferase makes a cellular process visible.)
In experiment [5] the target is Fibroblast growth factor 10 (Homo sapiens) (UniProt O15520). Kind of experiment: compounds binding fibroblast growth factor 10 – biochemical, small-molecule microarray, 635 nm fluorescence, primary screen (AID 1102). The conditions noted are these: FGF10 binding, fluorescence 635 nm, higher = more signal.
Fibroblast growth factor 10 (Homo sapiens), sequence (O15520 whole entry, looked up): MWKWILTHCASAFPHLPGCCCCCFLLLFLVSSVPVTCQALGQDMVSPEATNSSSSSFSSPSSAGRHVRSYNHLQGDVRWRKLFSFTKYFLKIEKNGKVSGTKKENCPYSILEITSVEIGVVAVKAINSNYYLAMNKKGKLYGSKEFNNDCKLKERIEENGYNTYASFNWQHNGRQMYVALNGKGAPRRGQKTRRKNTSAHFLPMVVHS
The subject of experiment [6] is glycogen synthase kinase-3 (GSK3A per assay name; protocol says GSK3B). Kind of experiment: compounds binding glycogen synthase kinase-3 – biochemical, small-molecule microarray, 635 nm fluorescence, GSK3A, primary screen (AID 1103). Note: the record names both GSK3A and GSK3B. The conditions noted are these: fluorescence 635 nm, higher = more signal.
Experiment [7] deals with Epidermal growth factor receptor (Homo sapiens) (UniProt P00533). Description: compounds binding epidermal growth factor receptor – biochemical, small-molecule microarray, 635 nm fluorescence, primary screen (AID 1104).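 Note: score merges 667 nm emission intensity with spot signal to noise over triplicate slides.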 The conditions noted are these: EGFR binding, higher = more signal.
Epidermal growth factor receptor (Homo sapiens), sequence (P00533 whole entry, looked up): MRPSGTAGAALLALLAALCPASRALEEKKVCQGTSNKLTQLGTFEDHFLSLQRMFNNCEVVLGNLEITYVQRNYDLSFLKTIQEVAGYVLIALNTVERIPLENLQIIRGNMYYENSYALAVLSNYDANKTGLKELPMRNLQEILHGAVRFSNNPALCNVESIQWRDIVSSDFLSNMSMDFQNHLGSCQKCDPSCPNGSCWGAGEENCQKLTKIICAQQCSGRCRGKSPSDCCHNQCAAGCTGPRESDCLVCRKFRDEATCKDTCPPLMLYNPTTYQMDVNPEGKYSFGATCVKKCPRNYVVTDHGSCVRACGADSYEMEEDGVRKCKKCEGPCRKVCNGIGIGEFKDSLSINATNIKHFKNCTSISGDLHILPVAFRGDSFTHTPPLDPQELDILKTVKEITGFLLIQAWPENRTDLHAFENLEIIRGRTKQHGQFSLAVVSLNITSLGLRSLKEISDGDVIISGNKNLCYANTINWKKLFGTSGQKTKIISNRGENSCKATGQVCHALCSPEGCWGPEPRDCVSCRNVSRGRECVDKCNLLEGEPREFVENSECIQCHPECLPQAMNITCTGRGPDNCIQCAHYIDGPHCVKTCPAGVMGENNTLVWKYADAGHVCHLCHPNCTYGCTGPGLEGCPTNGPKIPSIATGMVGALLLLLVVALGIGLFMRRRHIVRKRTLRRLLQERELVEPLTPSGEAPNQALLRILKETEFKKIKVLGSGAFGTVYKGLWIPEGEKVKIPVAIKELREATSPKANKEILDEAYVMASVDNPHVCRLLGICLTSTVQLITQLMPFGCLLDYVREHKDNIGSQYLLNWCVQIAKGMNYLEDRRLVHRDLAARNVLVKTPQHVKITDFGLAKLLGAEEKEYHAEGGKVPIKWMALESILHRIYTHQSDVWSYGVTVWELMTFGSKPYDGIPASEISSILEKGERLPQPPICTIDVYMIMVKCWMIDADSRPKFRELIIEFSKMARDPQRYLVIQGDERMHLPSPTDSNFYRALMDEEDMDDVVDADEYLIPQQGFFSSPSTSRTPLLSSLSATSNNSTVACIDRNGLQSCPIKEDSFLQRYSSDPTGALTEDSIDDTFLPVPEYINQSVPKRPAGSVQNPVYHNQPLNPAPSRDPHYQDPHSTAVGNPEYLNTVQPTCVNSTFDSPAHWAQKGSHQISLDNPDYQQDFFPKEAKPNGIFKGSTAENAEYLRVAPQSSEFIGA
Experiment [8] deals with Follistatin-related protein 3 (Homo sapiens) (UniProt O95633). Description: compounds binding follistatin-related protein 3 – biochemical, small-molecule microarray, 635 nm fluorescence, primary screen (AID 1105).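 Note: score merges emission near 667 nm and signal to noise per printed spot across three slides.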 The following applies: FSTL3 binding, higher = more signal.
Follistatin-related protein 3 (Homo sapiens), sequence (O95633 whole entry, looked up): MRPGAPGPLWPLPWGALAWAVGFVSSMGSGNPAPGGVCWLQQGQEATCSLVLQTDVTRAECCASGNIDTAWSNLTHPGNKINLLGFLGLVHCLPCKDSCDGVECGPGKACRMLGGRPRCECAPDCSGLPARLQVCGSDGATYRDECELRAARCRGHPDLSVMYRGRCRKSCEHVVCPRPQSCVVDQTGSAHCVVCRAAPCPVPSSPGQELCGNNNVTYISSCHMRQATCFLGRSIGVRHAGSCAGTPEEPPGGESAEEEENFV
Experiment [9] has as its target Dickkopf-related protein 1 (Homo sapiens) (UniProt O94907). Description: small molecules binding DKK1 protein – biochemical, small-molecule microarray, 635 nm fluorescence scan, primary screen (AID 1106).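 Note: score merges emission near 667 nm with signal to noise over three replicate slides.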 The conditions noted are these: higher = more signal.
The test system of experiment [10] is Inhibin beta A chain (activin A). Description: small molecules binding activin A – biochemical, small-molecule microarray, 635 nm fluorescence scan, primary screen (AID 1107).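 Note: mouse activin A protein probed at 4.33 µg/mL on printed slides; score merges bound-protein fluorescence near 667 nm with spot signal-to-noise.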 The following applies: INHBA, higher = more signal.
Experiment [11] relates to Human papillomavirus type 1a protein E7 (residues 44-93). Kind of experiment: small molecules binding HPV E7 44-93 – biochemical, small-molecule microarray, residues 44-93, 635 nm fluorescence, primary screen (AID 1108).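 Note: E7 fragment applied at 1 µg/mL in TBST for 1 h at 4 C; score combines spot fluorescence with its signal to noise ratio.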 The conditions noted are these: fluorescence 635 nm, higher = more signal.
A short description of experiment [12]: hepatitis C replication reporter changes, two-sided – Huh7 cells, luciferase reporter, HCV replication inhibitor project, primary screen (AID 1109).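 Note: huh7 hepatoma cells harbouring a luciferase neomycin HCV replicon reporter; luciferase luminescence as measure of HCV replicon replication; test concentration not given here.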 The conditions noted are these: Huh7 HCV replicon luciferase reporter, 48 h; higher = more signal.
The target in experiment [13] is Left-right determination factor 2 (Homo sapiens) (UniProt O00292). Kind of experiment: small molecules binding LEFTY2 protein – biochemical, small-molecule microarray, 635 nm fluorescence scan, primary screen (AID 1110). The following applies: higher = more signal.
Left-right determination factor 2 (Homo sapiens), sequence (O00292 whole entry, looked up): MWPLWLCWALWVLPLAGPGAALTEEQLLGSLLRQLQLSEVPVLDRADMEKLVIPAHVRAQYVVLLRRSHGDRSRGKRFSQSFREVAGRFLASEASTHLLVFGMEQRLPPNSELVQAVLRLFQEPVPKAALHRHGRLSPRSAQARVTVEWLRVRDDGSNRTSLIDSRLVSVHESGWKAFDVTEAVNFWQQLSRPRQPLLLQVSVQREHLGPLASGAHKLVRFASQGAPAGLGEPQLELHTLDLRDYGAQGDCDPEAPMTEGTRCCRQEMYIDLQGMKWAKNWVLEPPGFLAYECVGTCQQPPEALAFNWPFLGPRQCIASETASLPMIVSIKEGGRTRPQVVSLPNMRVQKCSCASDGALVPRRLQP
In experiment [14] the target is Calmodulin-1 (Homo sapiens) (UniProt P0DP23). Kind of experiment: small molecules binding calmodulin-1 with EGTA – biochemical, small-molecule microarray, Cy5-labelled CALM1, profiling panel (AID 1111).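 Note: labelled calmodulin applied in Tris saline Tween buffer holding calcium plus EGTA and DTT.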 The following applies: Cy5-CALM1 binding fluorescence, higher = more signal.
Experiment [15] has the same target. Kind of experiment: small molecules binding Ca-loaded calmodulin-1 – biochemical, small-molecule microarray, Cy5-labelled CALM1, plus calcium, artefact control for SMM control-protein annotation, profiling panel (AID 1112).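 Note: score merges spot fluorescence with signal to noise from triplicate slides.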 The conditions noted are these: Cy5-CALM1 binding fluorescence, higher = more signal.
Experiment [16] is described as follows: probe aWnt5a binding to arrayed compounds – biochemical, biotinylated probe, 635/667 nm fluorescence, primary screen (AID 1113).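 Note: score merges 667 nm fluorescence intensity with signal-to-noise per printed feature.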 The conditions noted are these: small-molecule microarray, higher = more signal.
A short description of experiment [17]: probe aShh binding to arrayed compounds – biochemical, biotinylated probe, 635/667 nm fluorescence, primary screen (AID 1114).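 Note: probe is biotin-labelled aShh protein from a stem cell growth factor screen; measures binding of labelled protein to compounds printed on the slide; score merges feature fluorescence at 667 nm with signal-to-noise.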 The following applies: small-molecule microarray, higher = more signal.
Experiment [18] is described as follows: probe aNog binding to arrayed compounds – biochemical, biotinylated probe, 635/667 nm fluorescence, primary screen (AID 1115).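 Note: probe is biotinylated aNog protein used at 0.15 µg/mL for 1 h at 4 C; z-score combines 667 nm fluorescence of each spot with its signal to noise.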 The following applies: small-molecule microarray, higher = more signal.
Experiment [19] addresses Torsin-1A-interacting protein 1 (Homo sapiens) (UniProt Q5JTV8). Description: compound microarray binding of lysate hLAP1 – cell lysate, small-molecule microarray, COS7 lysate, 635/667 nm fluorescence, primary screen (AID 1116). The following applies: 635 nm fluorescence, higher = more signal.
Experiment [20] deals with Alpha-bungarotoxin (Bungarus multicinctus) (UniProt P60615). Kind of experiment: compounds binding labelled alpha-BTX control protein – biochemical, small-molecule microarray, Alexa647 label, 635/667 nm fluorescence, artefact control for SMM control protein annotation, profiling panel (AID 1117). The following applies: alpha-BTX-A647 binding fluorescence, higher = more signal.
Alpha-bungarotoxin (Bungarus multicinctus), sequence (P60615 whole entry, looked up): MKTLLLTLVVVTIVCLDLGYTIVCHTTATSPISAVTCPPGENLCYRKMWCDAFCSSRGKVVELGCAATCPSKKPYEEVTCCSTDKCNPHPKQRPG

Activity calls are given as the source filed them.

Dickkopf-related protein 1 (Homo sapiens), sequence (O94907 whole entry, looked up): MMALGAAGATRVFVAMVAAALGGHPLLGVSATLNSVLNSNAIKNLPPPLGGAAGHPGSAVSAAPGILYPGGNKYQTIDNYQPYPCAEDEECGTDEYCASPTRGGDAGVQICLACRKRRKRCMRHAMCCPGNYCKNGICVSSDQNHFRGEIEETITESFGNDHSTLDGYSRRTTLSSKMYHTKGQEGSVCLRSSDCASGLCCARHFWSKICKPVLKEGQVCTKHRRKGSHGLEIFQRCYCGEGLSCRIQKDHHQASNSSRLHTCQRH
Torsin-1A-interacting protein 1 (Homo sapiens), sequence (Q5JTV8 whole entry, looked up): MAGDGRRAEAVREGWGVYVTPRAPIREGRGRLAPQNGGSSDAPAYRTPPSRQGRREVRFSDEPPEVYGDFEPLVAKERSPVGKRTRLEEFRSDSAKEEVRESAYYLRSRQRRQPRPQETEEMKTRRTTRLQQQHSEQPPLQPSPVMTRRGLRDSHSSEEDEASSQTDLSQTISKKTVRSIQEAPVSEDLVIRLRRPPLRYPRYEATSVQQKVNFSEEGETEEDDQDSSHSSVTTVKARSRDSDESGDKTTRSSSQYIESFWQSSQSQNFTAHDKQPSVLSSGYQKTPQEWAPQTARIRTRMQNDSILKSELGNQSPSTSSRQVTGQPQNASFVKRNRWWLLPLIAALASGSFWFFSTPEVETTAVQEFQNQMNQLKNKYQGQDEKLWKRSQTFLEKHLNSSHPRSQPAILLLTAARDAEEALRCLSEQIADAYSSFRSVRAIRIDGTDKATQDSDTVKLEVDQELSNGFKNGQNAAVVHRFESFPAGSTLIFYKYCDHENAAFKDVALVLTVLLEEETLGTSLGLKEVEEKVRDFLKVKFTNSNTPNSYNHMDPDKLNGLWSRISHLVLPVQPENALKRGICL

As to `CC(C)CNC(=O)[C@@]1(c2ccc([N+](=O)[O-])cc2)CC(=O)N(CC23CC4CC(CC(C4)C2)C3)[C@@H]1c1ccc(CO)cc1`, the composite z-score in experiment [1] was 0.947; in experiment [2] it was 0.0324; in [3], 0.555; in [5], 1.24; in [6], 0.715; in experiment [7], 0.283. Also, the composite z-score in [8] was 0.58; in [9] it was 0.127; in experiment [10] it was 0.328; in experiment [11] it was 1.07; in [13], -0.15; in experiment [14], -0.367. Also, the composite z-score was 0.113 in [15]; 0.0215 in [16]; -0.0709 in experiment [17]; 1.23 in experiment [18]; 1.96 in experiment [19]; 0.438 in [20]. Also, the z-score in [4] is -2.11 (inactive); in experiment [12], -2.62.
`CCCCCN1CC=CC23O[C@@H]4/C=C\CCCOC(=O)C4[C@H]2C(=O)N(CCCCCCO)[C@@H]3C1=O` (stereo not given in full): the composite z-score was 1.43 in experiment [1]; -0.231 in experiment [2]; 0.139 in [3]; -0.894 in experiment [5]; 0.233 in experiment [6]; -0.0633 in experiment [7]. In addition, the composite z-score in experiment [8] is -0.0242; in experiment [9] it was -1.22; in experiment [10] it was 1.26; in experiment [11], -0.0348; in [13] it was -0.545; in [14], -0.758. The composite z-score was -0.0227 in experiment [15]; -0.154 in experiment [16]; -0.0035 in experiment [17]; -0.237 in [18]; 1.09 in [19]; -0.752 in [20]. In addition, the values for the z-score in experiment [4] and in experiment [12] were -3.07 (inactive) and -0.857, respectively.
Regarding `C=C(COC)C(=O)CC[C@H](OC(C)=O)c1cccc(OCCO)c1`, the composite z-score in experiment [1] was -0.443; in experiment [2] it was -0.305; in experiment [3], -0.0122; in experiment [5] it was 1.06; in experiment [6], 0.121; in [7], -0.92. Moreover, the composite z-score in experiment [8] is -0.249; in experiment [9], -0.118; in [10], 0.35; in [11] it was -0.76; in [13], -0.729; in [14], -0.779. Moreover, the composite z-score was -0.773 in [15]; -0.124 in experiment [16]; 0.111 in experiment [17]; -0.0428 in experiment [18]; 0.8 in [19]; 1.24 in experiment [20]. Besides, the z-score in experiment [4] is -0.637 (inactive); in experiment [12] it was -0.574.
In the case of `O=C1O[C@@H](c2ccccc2)[C@@H](c2ccccc2)N2[C@@H](c3ccc(O)cc3)[C@]3(C(=O)Nc4ccc(C#CC5=CCCCC5)cc43)[C@@H](C(=O)O)[C@H]12`, the composite z-score turned out to be 1.14 in experiment [1]; 0.799 in [2]; 0.999 in [3]; 0.277 in experiment [5]; 0.653 in [6]; 0.035 in experiment [7]. The composite z-score in experiment [8] came out at 0.545; in [9], 0.0526; in experiment [10], 1.19; in experiment [11], 0.2; in experiment [13], 0.0765; in experiment [14], 2.02. Also, the composite z-score in experiment [15] is 0.999; in [16] it was -0.0077; in experiment [17], 0.123; in experiment [18] it was 0.413; in experiment [19] it was 1.55; in experiment [20], 1.17. The z-score in [4] is -1.05 (inactive); in experiment [12], 0.0664.
Regarding `COc1ccc([Si](C)(C)[C@H]2[C@H](CCn3cc(CCO)nn3)O[C@@]3(C(=O)N(Cc4ccc(N5CCOC5=O)cc4)c4ccccc43)[C@@H]2C)cc1`, the composite z-score was 1.51 in experiment [1]; -0.0848 in experiment [2]; 0.236 in [3]; 0.209 in [5]; 0.625 in [6]; -0.0252 in experiment [7]. The composite z-score in experiment [8] was 0.642; in experiment [9] it was 0.141; in [10], 0.766; in experiment [11] it was 0.469; in [13] it was -0.129; in experiment [14] it was 0.122. The composite z-score is 0.0117 in experiment [15]; -0.124 in [16]; 0.0469 in [17]; 0.0581 in experiment [18]; 1.03 in experiment [19]; 1.27 in experiment [20]. Besides, the z-score in [4] is -0.188 (inactive); in [12], -4.2.
As to `C=CCOC(=O)[C@H]1[C@@H]2C(=O)O[C@@H](c3ccccc3)[C@@H](c3ccccc3)N2[C@@H](c2ccc(OCCOC(=O)[C@@H]3C[C@@H]4C(=O)NCC(=O)N4[C@@H]3c3ccc(O)cc3)cc2)[C@]12C(=O)Nc1ccccc12`, the composite z-score is 1.24 in experiment [1]; -0.206 in [2]; -0.167 in [3]; 1.14 in experiment [5]; 1.19 in experiment [6]; 0.457 in [7]. The composite z-score was 1.34 in experiment [8]; 0.535 in experiment [9]; 0.217 in experiment [10]; 0.919 in experiment [11]; 0.733 in [13]; 0.325 in experiment [14]. The composite z-score in experiment [15] was 0.0637; in experiment [16], -0.0573; in experiment [17], -0.0192; in experiment [18], -0.0216; in [19], 0.609; in experiment [20] it was -0.195. The figures for the z-score in [4] and in [12] were -1.15 (inactive) and -1.34, respectively.
As to `COCCOC(=O)N1C(=O)[C@@]2(c3cc(C#CCC(C(=O)OC)C(=O)OC)ccc31)[C@H](c1ccccc1OCCO)N1[C@H](c3ccccc3)[C@H](c3ccccc3)OC(=O)[C@H]1[C@@H]2C(=O)N1CCc2cc(OC)c(OC)cc2C1`, the composite z-score in experiment [1] was 1.24; in experiment [2], 0.176; in [3] it was -0.131; in experiment [5], 1.16; in experiment [6] it was 1.33; in experiment [7], 0.99. Besides, the composite z-score in [8] was determined as 1.3; in experiment [9], 1.42; in [10], 0.645; in experiment [11] it was 1.2; in experiment [13], 0.958; in [14], 1.54. Further, the composite z-score in experiment [15] is 0.0013; in [16], -0.363; in experiment [17] it was -0.148; in experiment [18], -0.289; in experiment [19] it was 0.496; in experiment [20], 0.942. In addition, the z-score in [4] is -0.988 (inactive); in [12] it was -1.79.

Values taken from PubChem BioAssay.
